Where “and” joins values, the source holds several entries; their conditions need not be identical. Equal values may be shown once.

One may read the inhibition as the relative decrease from the control value, in per cent.

Sequence of C-X-C chemokine receptor type 6 (Homo sapiens) (O00574 whole entry, looked up): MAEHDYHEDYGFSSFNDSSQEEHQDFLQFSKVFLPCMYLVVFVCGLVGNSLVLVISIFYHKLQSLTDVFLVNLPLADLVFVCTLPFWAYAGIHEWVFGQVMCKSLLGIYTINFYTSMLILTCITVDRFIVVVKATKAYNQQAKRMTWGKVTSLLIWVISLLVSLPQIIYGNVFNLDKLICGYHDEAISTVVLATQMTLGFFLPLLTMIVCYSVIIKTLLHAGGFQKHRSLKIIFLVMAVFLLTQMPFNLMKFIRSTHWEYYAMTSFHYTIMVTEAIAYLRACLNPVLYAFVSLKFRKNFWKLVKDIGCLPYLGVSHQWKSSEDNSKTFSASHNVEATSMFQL

This experiment has as its target C-X-C chemokine receptor type 6 (Homo sapiens) (UniProt O00574). In words: CXCR6 and CXCR5 receptor antagonist panel, profiling panel, selectivity assay for CXCR6 antagonist project, cell-based, CHO-K1 PathHunter beta-arrestin, luminescence, set 4 (AID 651919). Conditions: run 1, at 79 µM (top of the series).
For the compound `COc1ccc(NC(=O)CN2C3CCCC2CC(NC(=O)c2ccc4c(c2)OCO4)C3)cc1` (centres undefined), the inhibition is -0.217%.

With `COc1cccc(C(=O)NC2CC3CCCC(C2)N3CC(=O)Nc2ccc(Cl)cc2)c1` (centres undefined), the inhibition was 1.72%.

For the compound `COc1cc(C(=O)NC2CC3CCCC(C2)N3CC(=O)Nc2ccccc2Cl)cc(OC)c1OC` (centres undefined), the inhibition was 99.8% and 101%.

For `COc1cc(C(=O)NC2CC3CCCC(C2)N3CC(=O)Nc2ccc(Cl)cc2)cc(OC)c1OC` (centres undefined), the inhibition turned out to be 88.2%.

In the case of `COc1ccc(C(=O)NC2CC3CCCC(C2)N3CC(=O)Nc2ccc(F)cc2)cc1` (centres undefined), the inhibition is -4.57%.

Take `COc1cc(OC)cc(C(=O)NC2CC3CCCC(C2)N3CC(=O)Nc2ccc(C)cc2)c1` (centres undefined): the inhibition amounted to 10.9%.

As to `COc1ccc(C(=O)NC2CC3CCCC(C2)N3CC(=O)Nc2ccccc2)cc1` (centres undefined), the inhibition stood at 0.75%.

Take `COc1cccc(C(=O)NC2CC3CCCC(C2)N3CC(=O)Nc2ccccc2)c1` (centres undefined): the inhibition was determined as 16.6%.

Take `COc1ccc(C(=O)NC2CC3CCCC(C2)N3CC(=O)Nc2ccccc2)cc1OC` (centres undefined): the inhibition was 33.7%.

Turning to `COc1ccc(C(=O)NC2CC3CCCC(C2)N3CC(=O)Nc2ccc(Cl)cc2)cc1` (centres undefined), the inhibition is -4.29%.

For `COc1cc(C(=O)NC2CC3CCCC(C2)N3CC(=O)Nc2ccccc2)cc(OC)c1OC` (centres undefined), the inhibition was 96.3% and 90.5%.

For `COc1ccc(NC(=O)CN2C3CCCC2CC(NC(=O)c2cccc(OC)c2)C3)cc1` (centres undefined), the inhibition came out at 0.669%.

Consider `COc1cc(C(=O)NC2CC3CCCC(C2)N3CC(=O)Nc2ccc(C)cc2)cc(OC)c1OC` (centres undefined), for which the inhibition is 79%.

With `O=C(CN1C2CCCC1CC(NC(=O)c1ccc3c(c1)OCO3)C2)Nc1ccc(Cl)cc1` (centres undefined), the inhibition was 3.65%.

Regarding `COc1ccccc1NC(=O)CN1C2CCCC1CC(NC(=O)c1cc(OC)c(OC)c(OC)c1)C2` (centres undefined), the inhibition worked out at 97.4%.

As for `COc1ccc(C(=O)NC2CC3CCCC(C2)N3CC(=O)Nc2ccc(F)cc2)cc1OC` (centres undefined), the inhibition amounted to 15%.

Take `COc1ccc(C(=O)NC2CC3CCCC(C2)N3CC(=O)Nc2ccc(C)cc2)cc1OC` (centres undefined): the inhibition was 23.5%.

Take `Cc1ccc(NC(=O)CN2C3CCCC2CC(NC(=O)c2ccc4c(c2)OCO4)C3)cc1` (centres undefined): the inhibition came to 11.9%.

`COc1ccc(CN2C3CCCC2CC(NC(=O)c2cc(OC)c(OC)c(OC)c2)C3)cc1` (centres undefined): the inhibition turned out to be 57.9%.

For the origin of these results see PubChem BioAssay AID651919 (Sanford-Burnham Center for Chemical Genomics, 2012).
